In publication PMC8384837, “Expanding the binding specificity for RNA recognition by a PUF domain” one finds binding signal data, which are given here for 15 sequences.

Holding throughout (test): yeast three-hybrid, YBZ-1, SC-Leu-His + 0.5 mM 3-AT, 4 days
What all share (conditions): tags: N-Gal4 AD-HA kept; label: inside an RPR1-promoter hybrid RNA with tandem MS2 sites; ssRNA

One test has as its target PUM1 PUF domain R3-RRW (Homo sapiens, UniProt Q14671 828-1176, C935R;Q939W). In short, it runs like this:
(§1)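 Each repeat of the Pumilio-1 PUF domain was randomized at its three base-contacting residues, and these libraries were co-expressed from a centromeric plasmid with matching RNA elements in strain YBZ-1. After four days on SC-Leu (input) or SC-Leu-His + 0.5 mM 3-AT (selection), the repeat regions were PCR-amplified and Illumina-sequenced. The interaction score compares variant frequency between input and selection as a log change, computed in log2 with a pseudocount of 1 for absent variants.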

The target in a further test is PUM1 PUF domain R3-EFA (Homo sapiens, UniProt Q14671 828-1176, C935E;R936F;Q939A). In short, it runs like this:
as §1

For a further test, the target named is PUM1 PUF domain R3-TSR (Homo sapiens, UniProt Q14671 828-1176, C935T;R936S;Q939R). In short, it runs like this:
as §1

A further test deals with PUM1 PUF domain R3-RVA (Homo sapiens, UniProt Q14671 828-1176, C935R;R936V;Q939A). In short, it runs like this:
as §1

The target in another test is PUM1 PUF domain R3-VYW (Homo sapiens, UniProt Q14671 828-1176, C935V;R936Y;Q939W). In short, it runs like this:
as §1

The next test concerns the target T1, PUM1 PUF domain R6-DFE (Homo sapiens, UniProt Q14671 828-1176, N1043D;Y1044F;Q1047E).
T1 sequence: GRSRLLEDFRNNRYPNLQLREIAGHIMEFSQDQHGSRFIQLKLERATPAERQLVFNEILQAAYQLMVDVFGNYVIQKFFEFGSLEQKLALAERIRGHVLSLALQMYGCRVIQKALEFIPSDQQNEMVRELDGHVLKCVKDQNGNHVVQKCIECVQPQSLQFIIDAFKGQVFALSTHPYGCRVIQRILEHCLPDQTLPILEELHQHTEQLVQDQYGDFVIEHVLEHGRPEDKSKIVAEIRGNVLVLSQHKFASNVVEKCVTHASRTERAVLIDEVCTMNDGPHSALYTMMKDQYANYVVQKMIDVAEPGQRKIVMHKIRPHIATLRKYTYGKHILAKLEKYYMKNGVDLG
In short, it runs like this: as §1

The next test has as its target PUM1 PUF domain R4-PFV (Homo sapiens, UniProt Q14671 828-1176, N971P;H972F;Q975V). In outline:
as §1

The next test deals with PUM1 PUF domain R5-FRM (Homo sapiens, UniProt Q14671 828-1176, C1007F;Q1011M). In outline:
as §1

For another test, the target named is PUM1 PUF domain R5-GMR (Homo sapiens, UniProt Q14671 828-1176, C1007G;R1008M;Q1011R). In short, it runs like this:
as §1

For the next test, the target named is PUM1 PUF domain R3-SGE (Homo sapiens, UniProt Q14671 828-1176, C935S;R936G;Q939E). In short, it runs like this: as §1
The next test addresses PUM1 PUF domain R2-GWF (Homo sapiens, UniProt Q14671 828-1176, N899G;Y900W;Q903F). In short, it runs like this: as §1
Another test has as its target PUM1 PUF domain R7-RKL (Homo sapiens, UniProt Q14671 828-1176, S1079R;N1080K;E1083L). In outline:
as §1

Another test concerns the target PUM1 PUF domain R7-KRL (Homo sapiens, UniProt Q14671 828-1176, S1079K;N1080R;E1083L). In outline:
as §1

Another test concerns the target PUM1 PUF domain R8-TYK (Homo sapiens, UniProt Q14671 828-1176, N1122T;Q1126K). In outline: as §1
The target in a further test is PUM1 PUF domain R1-YMR (Homo sapiens, UniProt Q14671 828-1176, S863Y;R864M;Q867R). In short, it runs like this:
as §1

In the next test the target is PUM1 PUF domain R8-KHW (Homo sapiens, UniProt Q14671 828-1176, N1122K;Y1123H;Q1126W). In short, it runs like this: as §1
Another test concerns the target PUM1 PUF domain R3-APA (Homo sapiens, UniProt Q14671 828-1176, C935A;R936P;Q939A). In outline: as §1
Another test concerns the target PUM1 PUF domain R5-IYG (Homo sapiens, UniProt Q14671 828-1176, C1007I;R1008Y;Q1011G). In short, it runs like this:
as §1

Another test addresses PUM1 PUF domain R4-GRN (Homo sapiens, UniProt Q14671 828-1176, N971G;H972R;Q975N). In outline: as §1
For the next test, the target named is PUM1 PUF domain R4-APF (Homo sapiens, UniProt Q14671 828-1176, N971A;H972P;Q975F). In short, it runs like this: as §1

Sequence of PUM1 PUF domain R4-PFV (Q14671 828-1176 N971P/H972F/Q975V): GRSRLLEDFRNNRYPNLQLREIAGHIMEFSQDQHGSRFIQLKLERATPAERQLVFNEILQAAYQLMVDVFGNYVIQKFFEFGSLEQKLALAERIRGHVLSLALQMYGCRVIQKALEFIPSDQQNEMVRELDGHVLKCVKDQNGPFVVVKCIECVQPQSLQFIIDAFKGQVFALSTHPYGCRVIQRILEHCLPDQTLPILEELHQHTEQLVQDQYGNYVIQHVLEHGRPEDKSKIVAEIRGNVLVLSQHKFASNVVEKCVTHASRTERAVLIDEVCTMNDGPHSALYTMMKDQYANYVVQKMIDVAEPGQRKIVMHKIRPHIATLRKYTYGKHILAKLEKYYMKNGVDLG
Sequence of PUM1 PUF domain R8-TYK (Q14671 828-1176 N1122T/Q1126K): as the sequence (Q14671 828-1176 N971P/H972F/Q975V) above, with P144N, F145H, V148Q, N295T, Q299K counted along it
Sequence of PUM1 PUF domain R1-YMR (Q14671 828-1176 S863Y/R864M/Q867R): as the sequence (Q14671 828-1176 N971P/H972F/Q975V) above, with S36Y, R37M, Q40R, P144N, F145H, V148Q counted along it
Sequence of PUM1 PUF domain R5-GMR (Q14671 828-1176 C1007G/R1008M/Q1011R): as the sequence (Q14671 828-1176 N971P/H972F/Q975V) above, with P144N, F145H, V148Q, C180G, R181M, Q184R counted along it

“GGCUAGAACUAGUGGAUCCCCCGGCGCCCGGCGGCUCGAGCCCGGGUAAGUGUAAUUAGUCUGCAUGCCGCCGGGCGCCAUGCCUGCAGGUCGACUCUAGAAAACAUG”: the binding signal in the test with PUM1 PUF domain R3-RRW was 3.94 log2 enrichment (interaction score); in the test with PUM1 PUF domain R3-EFA, 3.24 log2 enrichment (interaction score); with PUM1 PUF domain R3-TSR, 2.25 log2 enrichment (interaction score); with PUM1 PUF domain R3-RVA, 2.31 log2 enrichment (interaction score); with PUM1 PUF domain R3-VYW, 4.86 log2 enrichment (interaction score).
Turning to “GGCUAGAACUAGUGGAUCCCCCGGCGCCCGGCGGCUCGAGCCCGGGUAAGUGGAAAUAGUCUGCAUGCCGCCGGGCGCCAUGCCUGCAGGUCGACUCUAGAAAACAUG”, in the test with PUM1 PUF domain R6-DFE, the binding signal is 2.5 log2 enrichment (interaction score).
As to “GGCUAGAACUAGUGGAUCCCCCGGCGCCCGGCGGCUCGAGCCCGGGUAAGUGUACAUAGUCUGCAUGCCGCCGGGCGCCAUGCCUGCAGGUCGACUCUAGAAAACAUG”, the binding signal in the test with PUM1 PUF domain R4-PFV was 5.7 log2 enrichment (interaction score).
As to “GGCUAGAACUAGUGGAUCCCCCGGCGCCCGGCGGCUCGAGCCCGGGUAAGUGUCAAUAGUCUGCAUGCCGCCGGGCGCCAUGCCUGCAGGUCGACUCUAGAAAACAUG”, the binding signal was 2.1 log2 enrichment (interaction score) with PUM1 PUF domain R5-FRM and 3.28 log2 enrichment (interaction score) in the test with PUM1 PUF domain R5-GMR.
Take “GGCUAGAACUAGUGGAUCCCCCGGCGCCCGGCGGCUCGAGCCCGGGUAAGUGUAAGUAGUCUGCAUGCCGCCGGGCGCCAUGCCUGCAGGUCGACUCUAGAAAACAUG”: the values for the binding signal with PUM1 PUF domain R3-SGE and in the test with PUM1 PUF domain R3-RVA were 4.96 log2 enrichment (interaction score) and 0.81 log2 enrichment (interaction score), respectively.
For “GGCUAGAACUAGUGGAUCCCCCGGCGCCCGGCGGCUCGAGCCCGGGUAAGUGUUAAUAGUCUGCAUGCCGCCGGGCGCCAUGCCUGCAGGUCGACUCUAGAAAACAUG”, the binding signal in the test with PUM1 PUF domain R5-GMR was 1.23 log2 enrichment (interaction score).
For “GGCUAGAACUAGUGGAUCCCCCGGCGCCCGGCGGCUCGAGCCCGGGUAAGUGUAAAAAGUCUGCAUGCCGCCGGGCGCCAUGCCUGCAGGUCGACUCUAGAAAACAUG”, in the test with PUM1 PUF domain R2-GWF, the binding signal was 3.4 log2 enrichment (interaction score).
Regarding “GGCUAGAACUAGUGGAUCCCCCGGCGCCCGGCGGCUCGAGCCCGGGUAAGUUUAAAUAGUCUGCAUGCCGCCGGGCGCCAUGCCUGCAGGUCGACUCUAGAAAACAUG”, the figures for the binding signal with PUM1 PUF domain R7-RKL and in the test with PUM1 PUF domain R7-KRL were 4.32 log2 enrichment (interaction score) and 5.24 log2 enrichment (interaction score), respectively.
In the case of “GGCUAGAACUAGUGGAUCCCCCGGCGCCCGGCGGCUCGAGCCCGGGUAAGGGUAAAUAGUCUGCAUGCCGCCGGGCGCCAUGCCUGCAGGUCGACUCUAGAAAACAUG”, in the test with PUM1 PUF domain R8-TYK, the binding signal was 3.38 log2 enrichment (interaction score).
In the case of “GGCUAGAACUAGUGGAUCCCCCGGCGCCCGGCGGCUCGAGCCCGGGUAAGUGUAAAUUGUCUGCAUGCCGCCGGGCGCCAUGCCUGCAGGUCGACUCUAGAAAACAUG”, in the test with PUM1 PUF domain R1-YMR, the binding signal is 4.12 log2 enrichment (interaction score).
As for “GGCUAGAACUAGUGGAUCCCCCGGCGCCCGGCGGCUCGAGCCCGGGUAAGUGUAAAUCGUCUGCAUGCCGCCGGGCGCCAUGCCUGCAGGUCGACUCUAGAAAACAUG”, in the test with PUM1 PUF domain R1-YMR, the binding signal is 6.92 log2 enrichment (interaction score).
As to “GGCUAGAACUAGUGGAUCCCCCGGCGCCCGGCGGCUCGAGCCCGGGUAAGUCUAAAUAGUCUGCAUGCCGCCGGGCGCCAUGCCUGCAGGUCGACUCUAGAAAACAUG”, the binding signal with PUM1 PUF domain R7-RKL is 3.94 log2 enrichment (interaction score); with PUM1 PUF domain R7-KRL, 5.65 log2 enrichment (interaction score).
Consider “GGCUAGAACUAGUGGAUCCCCCGGCGCCCGGCGGCUCGAGCCCGGGUAAGCGUAAAUAGUCUGCAUGCCGCCGGGCGCCAUGCCUGCAGGUCGACUCUAGAAAACAUG”, for which the values for the binding signal with PUM1 PUF domain R8-KHW and in the test with PUM1 PUF domain R8-TYK were 5.39 log2 enrichment (interaction score) and 2.07 log2 enrichment (interaction score), respectively.
As for “GGCUAGAACUAGUGGAUCCCCCGGCGCCCGGCGGCUCGAGCCCGGGUAAGUGUAAAUAGUCUGCAUGCCGCCGGGCGCCAUGCCUGCAGGUCGACUCUAGAAAACAUG”, the binding signal with PUM1 PUF domain R8-KHW was 3.88 log2 enrichment (interaction score); with PUM1 PUF domain R4-PFV, 6.08 log2 enrichment (interaction score); in the test with PUM1 PUF domain R1-YMR, 2.85 log2 enrichment (interaction score); with PUM1 PUF domain R3-APA, 2.14 log2 enrichment (interaction score); in the test with PUM1 PUF domain R5-IYG, 4.13 log2 enrichment (interaction score); in the test with PUM1 PUF domain R4-GRN it was 2.76 log2 enrichment (interaction score). Moreover, the binding signal in the test with PUM1 PUF domain R4-APF was 3.52 log2 enrichment (interaction score); with PUM1 PUF domain R3-VYW, 6.32 log2 enrichment (interaction score); with PUM1 PUF domain R5-FRM it was 3.16 log2 enrichment (interaction score); with PUM1 PUF domain R5-GMR it was 0.88 log2 enrichment (interaction score); with PUM1 PUF domain R8-TYK it was 2.62 log2 enrichment (interaction score).
“GGCUAGAACUAGUGGAUCCCCCGGCGCCCGGCGGCUCGAGCCCGGGUAAGUGUAUAUAGUCUGCAUGCCGCCGGGCGCCAUGCCUGCAGGUCGACUCUAGAAAACAUG”: the binding signal with PUM1 PUF domain R4-PFV was 6.87 log2 enrichment (interaction score).
